From PubChem BioAssay AID1159580 (chemical genetic matrix, 2015)
Hit rate of the full screen: of about 5,500 compounds, about 2,000 (36%) were called active. Another 18% or so got no clear call; they are omitted. No stated cut-off is given here; in the data, active means normalized growth mostly below about 0.91 (no sharp cut-off); inconclusive means no clear call, values can overlap the other calls; inactive means mostly above about 0.92. This is one part of the list.

Experiment: chemical genetic growth profiling, strain panel (AID 1159580);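 further: tested at 20 µM; growth read once vehicle control cultures reached saturation at 30 °C; 1 = growth at the plate median or of vehicle wells; lower values mean less growth of the strain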
Details: growth OD
[1] = S. cerevisiae deletion strains, locus YAL040C, strain CLN3, hits give low values
[2] = S. cerevisiae deletion strains, locus YCL061C, strain MRC1 (second series), hits give low values
[3] = S. cerevisiae deletion strains, locus YDR363W, strain ESC2, hits give low values
[4] = S. cerevisiae deletion strains, locus YER002W, strain NOP16, hits give low values
[5] = S. cerevisiae deletion strains, locus YGR229C, strain SMI1, hits give low values
[6] = S. cerevisiae deletion strains, locus YMR307W, strain GAS1, hits give low values
[7] = S. cerevisiae deletion strains, locus YNL153C, strain GIM3, hits give low values
[8] = S. cerevisiae deletion strains, locus YNL175C, strain NOP13, hits give low values
[9] = S. cerevisiae deletion strains, locus YNL197C, strain WHI3, hits give low values
[10] = S. cerevisiae deletion strains, locus YNL224C, strain SQS1, hits give low values
[11] = S. cerevisiae deletion strains, locus YOR083W, strain WHI5 (second series), hits give low values
[12] = S. cerevisiae deletion strains, locus YPL055C, strain LGE1, hits give low values
[13] = S. cerevisiae deletion strains, locus YNL322C, strain KRE1, hits give low values

Measured: normalized growth

CCCN1CCc2cccc3c2[C@H]1Cc1ccc(O)c(O)c1-3
inactive: [1] 0.955 | [4] 0.975 | [8] 0.96 | [9] 0.985 | [10] 0.996
active: [2] 0.516 | [3] 0.79 | [5] 0.186 | [6] 0.481 | [7] 0.534 | [11] 0.631 | [12] 0.23

CCCN1CC[C@@H]2c3cc(O)ccc3CC[C@@H]21
inactive: [1] 1.02 | [2] 1.01 | [3] 1.01 | [4] 1.01 | [6] 1 | [7] 1.04 | [8] 1.01 | [9] 1.01 | [10] 1.02 | [13] 1.01 | [11] 1.01

COc1cc2c3cc1Oc1cc(ccc1O)OC1c4c(cc(OC)c(O)c4Oc4ccc(cc4)CC3N(C)CC2)CCN1C (centres undefined)
inactive: S. cerevisiae deletion strains, locus YAL013W, strain DEP1, hits give low values 0.992 | S. cerevisiae deletion strains, locus YBR021W, strain FUR4, hits give low values 0.971 | S. cerevisiae deletion strains, locus YBR229C, strain ROT2, hits give low values 0.993 | S. cerevisiae deletion strains, locus YCL029C, strain bik1, hits give low values 0.967 | S. cerevisiae deletion strains, locus YDL035C, strain GPR1, hits give low values 0.978 | S. cerevisiae deletion strains, locus YDL074C, strain BRE1, hits give low values 1.02 | S. cerevisiae deletion strains, locus YDL101C, strain DUN1, hits give low values 0.993 | S. cerevisiae deletion strains, locus YDL134C, strain PPH21, hits give low values 0.996 | S. cerevisiae deletion strains, locus YDL185W, strain tfp1, hits give low values 0.966 | S. cerevisiae deletion strains, locus YDL192W, strain arf1, hits give low values 0.981 | S. cerevisiae deletion strains, locus YDR101C, strain arx1, hits give low values 0.983 | S. cerevisiae deletion strains, locus YDR150W, strain NUM1, hits give low values 0.995 | S. cerevisiae deletion strains, locus YDR162C, strain NBP2, hits give low values 1.01 | S. cerevisiae deletion strains, locus YDR318W, strain mcm21, hits give low values 0.965 | S. cerevisiae deletion strains, locus YDR388W, hits give low values 0.989 | S. cerevisiae deletion strains, locus YDR502C, strain sam2, hits give low values 0.984 | S. cerevisiae deletion strains, locus YEL061C, strain CIN8, hits give low values 0.985 | S. cerevisiae deletion strains, locus YER110C, hits give low values 0.966 | S. cerevisiae deletion strains, locus YER155C, strain BEM2, hits give low values 0.999 | S. cerevisiae deletion strains, locus YER167W, strain BCK2, hits give low values 0.958 | S. cerevisiae deletion strains, locus YGL078C, strain dbp3, hits give low values 0.979 | S. cerevisiae deletion strains, locus YGL086W, strain mad1, hits give low values 0.963 | S. cerevisiae deletion strains, locus YGL248W, strain PDE1, hits give low values 0.999 | S. cerevisiae deletion strains, locus YGR078C, strain PAC10, hits give low values 1.02 | S. cerevisiae deletion strains, locus YGR135W, strain pre9, hits give low values 0.991 | [5] 1.01 | S. cerevisiae deletion strains, locus YGR252W, strain gcn5, hits give low values 0.925 | S. cerevisiae deletion strains, locus YHR030C, strain SLT2, hits give low values 0.972 | S. cerevisiae deletion strains, locus YHR079C, strain IRE1 (second series), hits give low values 0.992 | S. cerevisiae deletion strains, locus YHR094C, strain hxt1, hits give low values 0.957 | S. cerevisiae deletion strains, locus YHR129C, strain ARP1, hits give low values 0.997 | S. cerevisiae deletion strains, locus YHR200W, strain rpn10, hits give low values 0.964 | S. cerevisiae deletion strains, locus YIL066C, strain RNR3, hits give low values 0.996 | S. cerevisiae deletion strains, locus YIL073C, strain SPO22, hits give low values 0.899 | S. cerevisiae deletion strains, locus YIL125W, strain kgd1, hits give low values 0.984 | S. cerevisiae deletion strains, locus YIR030C, strain dcg1, hits give low values 0.978 | S. cerevisiae deletion strains, locus YJL095W, strain BCK1, hits give low values 1.03 | S. cerevisiae deletion strains, locus YJL134W, strain LCB3, hits give low values 0.99 | S. cerevisiae deletion strains, locus YJL168C, strain set2, hits give low values 0.986 | S. cerevisiae deletion strains, locus YJL187C, strain SWE1 (second series), hits give low values 0.999 | S. cerevisiae deletion strains, locus YJR043C, strain POL32, hits give low values 0.952 | S. cerevisiae deletion strains, locus YJR075W, strain HOC1, hits give low values 1.05 | S. cerevisiae deletion strains, locus YKL009W, strain mrt4, hits give low values 0.977 | S. cerevisiae deletion strains, locus YKL068W, hits give low values 0.975 | S. cerevisiae deletion strains, locus YKL085W, strain MDH1 (second series), hits give low values 0.995 | S. cerevisiae deletion strains, locus YKL085W, strain MDH1, hits give low values 0.995 | S. cerevisiae deletion strains, locus YKL190W, strain CNB1, hits give low values 0.998 | S. cerevisiae deletion strains, locus YKR001C, strain vps1, hits give low values 0.969 | S. cerevisiae deletion strains, locus YLR039C, strain RIC1, hits give low values 0.942 | S. cerevisiae deletion strains, locus YLR058C, strain SHM2, hits give low values 0.988 | S. cerevisiae deletion strains, locus YLR102C, strain apc9, hits give low values 0.98 | S. cerevisiae deletion strains, locus YLR262C, strain YPT6, hits give low values 0.982 | S. cerevisiae deletion strains, locus YLR268W, strain sec22, hits give low values 1 | S. cerevisiae deletion strains, locus YLR330W, strain CHS5, hits give low values 0.987 | S. cerevisiae deletion strains, locus YLR342W, strain FKS1 (second series), hits give low values 0.957 | S. cerevisiae deletion strains, locus YLR371W, strain rom2, hits give low values 0.968 | S. cerevisiae deletion strains, locus YLR418C, strain cdc73, hits give low values 1.02 | S. cerevisiae deletion strains, locus YML016C, strain PPZ1, hits give low values 0.99 | S. cerevisiae deletion strains, locus YML032C, strain rad52, hits give low values 0.951 | S. cerevisiae deletion strains, locus YML124C, strain tub3, hits give low values 0.976 | S. cerevisiae deletion strains, locus YMR078C, strain ctf18, hits give low values 0.968 | S. cerevisiae deletion strains, locus YMR223W, strain ubp8, hits give low values 0.951 | S. cerevisiae deletion strains, locus YMR263W, strain SAP30, hits give low values 1.01 | [6] 0.955 | S. cerevisiae deletion strains, locus YNL067W, strain RPL9B, hits give low values 1 | S. cerevisiae deletion strains, locus YNL128W, strain TEP1, hits give low values 0.99 | [7] 1.02 | S. cerevisiae deletion strains, locus YNL233W, strain BNI4, hits give low values 1.02 | S. cerevisiae deletion strains, locus YNL250W, strain rad50, hits give low values 0.973 | S. cerevisiae deletion strains, locus YNL271C, strain bni1, hits give low values 0.993 | S. cerevisiae deletion strains, locus YNL298W, strain CLA4, hits give low values 0.967 | S. cerevisiae deletion strains, locus YNL307C, strain MCK1, hits give low values 0.952 | [13] 0.979 | S. cerevisiae deletion strains, locus YNR052C, strain pop2, hits give low values 0.961 | S. cerevisiae deletion strains, locus YOL006C, strain TOP1, hits give low values 1.03 | S. cerevisiae deletion strains, locus YOL012C, strain htz1 1.06 | S. cerevisiae deletion strains, locus YOL147C, strain pex11, hits give low values 0.973 | S. cerevisiae deletion strains, locus YOR061W, strain CKA2, hits give low values 0.998 | S. cerevisiae deletion strains, locus YOR069W, strain VPS5, hits give low values 0.991 | S. cerevisiae deletion strains, locus YOR136W, strain idh2, hits give low values 0.96 | S. cerevisiae deletion strains, locus YOR144C, strain elg1, hits give low values 0.982 | S. cerevisiae deletion strains, locus YOR184W, strain ser1, hits give low values 0.93 | S. cerevisiae deletion strains, locus YOR316C, strain cot1, hits give low values 0.977 | [12] 1 | S. cerevisiae deletion strains, locus YPL241C, strain CIN2, hits give low values 0.997 | S. cerevisiae deletion strains, locus YPR119W, strain clb2, hits give low values 0.989 | S. cerevisiae deletion strains, locus YPR141C, strain kar3, hits give low values 0.99 | S. cerevisiae deletion strains, locus YPR163C, strain tif3, hits give low values 0.96 | S. cerevisiae deletion strains, locus YPR167C, strain met16, hits give low values 0.98 | S. cerevisiae deletion strains, strain wtn01, hits give low values 1.01 | S. cerevisiae strains, strain wild type, hits give low values 0.989
